Measurements as given in ChEMBL document CHEMBL1157539, “Thousands of chemical starting points for antimalarial lead identification” (Nature, 2010).

How the values were obtained:
Format in all cases: functional
Plasmodium falciparum [1] = assay: GSK_TCMDC: Inhibition of Plasmodium falciparum 3D7 in whole red blood cells, using parasite LDH activity as an index of growth. Test compounds present at 2uM
Plasmodium falciparum [2] = assay: GSK_TCMDC: Inhibition of Plasmodium falciparum Dd2 in whole red blood cells, using parasite LDH activity as an index of growth. Test compounds present at 2uM
HepG2 = assay: GSK_TCMDC: Percent inhibition of human HepG2 cell line. Test compounds present at 10uM.

Row | SMILES | Inhibition (Plasmodium falciparum [1]) | Inhibition (Plasmodium falciparum [2]) | Inhibition (HepG2)
1 | COc1ccc2c(c1)S(=O)(=O)N=C(N1CCCC1c1ccc(Cl)c(Cl)c1)N2C.O=C(O)C(F)(F)F (configuration not stated) | 89% | 19% | 0%
2 | Cc1cc2c(NC(=O)NC3CCN(CCc4cccc(Cl)c4)CC3)cccc2cn1.Cl | 100% | 27% | 12%
3 | COc1ccc(-c2ncnc(C(F)(F)F)c2-c2ccc(Cl)cc2)c(O)c1 | 100% | 22% | 1%
4 | O=C(CCCCCNC(=O)c1ccc(O)c(-c2ccc(Cl)c(Cl)c2)c1)NC1CCCCCC1 | 92% | 3% | 0%
5 | C[C@H]1CN(Cc2cccc(-c3cc(CNC(=O)c4cccc(CC5CCN(C)CC5)c4)ccc3F)c2)CCN1C | 100% | 99% | 42%
6 | O=C(Nc1ccc(Cl)cc1)c1cc(Cl)cc2nc(C(F)(F)F)[nH]c12 | 100% | 100% | 87%
7 | Cc1[nH]c(C)c(-c2ccc(Oc3ccc(F)cc3)cc2)c(=O)c1Cl | 99% | 98% | 14%
8 | CCn1cnc2c(N3CCCC3=O)cc(C(=O)N[C@@H](Cc3ccccc3)[C@H](O)CNC3CCCCC3)cc21 | 98% | 94% | 0%
9 | CCN1CCN(c2cc(C)c3cc(NC(=O)c4cncc(Br)c4)ccc3n2)CC1 | 97% | 63% | 3%
10 | Br.Oc1ccccc1CCNC1CCc2ccccc2C1 (configuration not stated) | 96% | 95% | 0%
11 | CN(C)CCN(C)Cc1ccc(-c2ccc(NS(=O)(=O)c3cccc4cccnc34)cc2)cc1.O=C(O)C(F)(F)F | 93% | 16% | 23%
12 | CCN(C(=O)NC)C1c2cc(C#N)ccc2OC(C)(C)C1O (configuration not stated) | 96% | 2% | 3%
13 | N=C(N)NC(=O)Nc1cc(Cl)c(Cl)c(Br)c1 | 99% | 99% | 16%
14 | O=C(CN1CCN(S(=O)(=O)C=Cc2ccccc2)CC1)Nc1cc(C(F)(F)F)ccc1Cl | 96% | 63% | 23%
15 | CCCC(=O)NC(c1ccc(C(C)C)cc1)c1ccc2cccnc2c1O (configuration not stated) | 90% | 37% | 50%
16 | CC(=O)Nc1cccc(Nc2nccc(Nc3ccc(Oc4ccccc4)cc3)n2)c1.Cl | 100% | 99% | 15%
17 | Nc1cccc(-c2ccc3ccnc(N)c3c2)c1 | 91% | 66% | 30%
18 | CN(C)CCN(C)Cc1ccc(-c2ccc3c(Nc4ccc(F)cc4Cl)ccnc3c2)o1 | 100% | 100% | 31%
19 | Br.CC=CCON1C(=N)NC(=N)NC1(C)C | 94% | 1% | 57%
20 | CN1CCc2cc(NC(=O)c3cc4ccccc4s3)cc(-c3ccccc3)c2CC1.Cl | 91% | 11% | 20%
21 | CC(C)(C)C(C)(C)Cc1ccc(O)c(CN2CCN(c3ccccc3)CC2)c1 | 99% | 98% | 6%
22 | COc1ccccc1C1CCN(C2CCC(NC(=O)/C=C/c3cc(C(F)(F)F)cc(C(F)(F)F)c3)CC2)CC1 (configuration not stated) | 92% | 21% | 31%
23 | O=C(O)C(F)(F)F.OC1(c2ccccc2)CCN(Cc2cccc(-c3c[nH]c4nc(NC5CCCC5)ncc34)c2)C1 (configuration not stated) | 92% | 31% | 42%
24 | O=CO.Oc1ccccc1CNCc1ccc(-c2cnc(N3CCCC(c4ccccc4)C3)nc2)cc1 (configuration not stated) | 99% | 84% | 6%
25 | CCC(C)C(COC(=O)c1cc(OC)c(OC)c(OC)c1)N(C)CCN(C)C(COC(=O)c1cc(OC)c(OC)c(OC)c1)C(C)CC.Cl (configuration not stated) | 84% | 45% | 20%
26 | Cc1cccc(C(=O)Nc2ccnc(N3CCC(N(C)Cc4ccc(C#N)cc4)CC3)c2)c1.O=C(O)C(F)(F)F | 94% | 6% | 12%
27 | CCNc1cc(C(=O)N[C@@H](Cc2ccccc2)[C@H](O)CN[C@@H]2CCc3ccccc32)cc(N2CCCC2=O)c1 | 92% | 93% | 0%
28 | CCCC(CNCc1cccc(I)c1)CNc1cc(=O)c2ccccc2[nH]1 (configuration not stated) | 100% | 96% | 0%
29 | CC(=O)Nc1ccc(C(=O)Nc2ccc(-c3csc(-c4nc5ccccc5[nH]4)c3)cc2)cn1 | 93% | 0% | 11%
